Source: PubChem BioAssay (NCI)
Compounds without any hit were thinned out: in the full panel of roughly 83,000, 20% have a hit.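 The endpoint reported here, percent growth, reads 100 for growth as untreated, 0 for no net growth and -100 for all cells dead.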 Activity calls are given as the source filed them. How the source made its calls: active means growth percent below 10; inactive means the rest.

How the values were obtained:
Assay in all cases: NCI-60 one-dose screen, 48 h (100 = growth as untreated, 0 = no growth, -100 = all killed)
Conditions in all cases: 10 µM unless noted
NCI-H23 lung = tested on: NCI-H23 lung
NCI-H226 lung = tested on: NCI-H226 lung
NCI-H322M lung = tested on: NCI-H322M lung
HOP-62 NSCLC = tested on: HOP-62 NSCLC
NCI-H460 lung = tested on: NCI-H460 lung
HOP-92 NSCLC = tested on: HOP-92 NSCLC
NCI-H522 lung = tested on: NCI-H522 lung
A549/ATCC NSCLC = tested on: A549/ATCC NSCLC
786-0 renal = tested on: 786-0 renal
COLO 205 colon = tested on: COLO 205 colon

Measured: growth

CCCC[n+]1c(/C=C\c2c(OC)cc(OC)cc2OC)ccc2ccccc21
inactive: HOP-62 NSCLC 13.8% | 786-0 renal 21.5%
active: NCI-H23 lung -4.06% | NCI-H226 lung 9.84% | NCI-H322M lung 4.8% | NCI-H460 lung -43.2% | HOP-92 NSCLC -20% | NCI-H522 lung -73.4% | A549/ATCC NSCLC -22.9% | COLO 205 colon -53.3%

COc1cc(/C=C/C(=O)CC(=O)/C=C/c2ccc(O)c(OC)c2)ccc1O
active: NCI-H522 lung -22.5%
inactive: NCI-H23 lung 21.1% | NCI-H226 lung 88.1% | NCI-H322M lung 78.3% | HOP-62 NSCLC 40.9% | NCI-H460 lung 47.4% | HOP-92 NSCLC 71.9% | A549/ATCC NSCLC 63.8% | 786-0 renal 16.7% | COLO 205 colon 86.3%

CCc1cnc2ccccc2c1/C=C/c1ccc(N(C)C)cc1
inactive: NCI-H23 lung 65.2% | NCI-H226 lung 74.5% | NCI-H322M lung 71.6% | HOP-62 NSCLC 47.4% | NCI-H460 lung 30.8% | HOP-92 NSCLC 60.1% | NCI-H522 lung 23.3% | A549/ATCC NSCLC 33% | 786-0 renal 44% | COLO 205 colon 41.5%

C[n+]1ccccc1C[n+]1ccccc1
inactive: NCI-H23 lung 106% | NCI-H226 lung 108% | NCI-H322M lung 128% | HOP-62 NSCLC 100% | NCI-H460 lung 115% | HOP-92 NSCLC 101% | NCI-H522 lung 111% | A549/ATCC NSCLC 107% | 786-0 renal 108% | COLO 205 colon 114%

Cc1ccccc1N=C(N)Nc1ccccc1C (tested in a mixture with another compound)
inactive: NCI-H23 lung 94.8% | NCI-H226 lung 97.1% | NCI-H322M lung 99.4% | HOP-62 NSCLC 84.7% | NCI-H460 lung 76.1% | HOP-92 NSCLC 76.5% | A549/ATCC NSCLC 74.4% | 786-0 renal 73.9% | COLO 205 colon 85.5%
active: NCI-H522 lung 4.48%

CCN1/C(=C/C(C)=C/c2sc3ccc4ccccc4c3[n+]2CC)Sc2ccc3ccccc3c21
active: NCI-H23 lung -65.5% | NCI-H226 lung -82.4% | NCI-H322M lung -97.8% | HOP-62 NSCLC -65.2% | NCI-H460 lung -90.5% | HOP-92 NSCLC -89.1% | NCI-H522 lung -77.3% | A549/ATCC NSCLC -76.8% | 786-0 renal -88.5% | COLO 205 colon -83.6%

CCN1CCCC(Nc2cc(C)nc(/N=C(/N)Nc3ccc(Cl)c(Cl)c3)n2)C1 (configuration not stated)
active: NCI-H322M lung -17.1% | HOP-62 NSCLC -7.52% | NCI-H460 lung -18.8% | HOP-92 NSCLC -68.4% | NCI-H522 lung -69.5% | A549/ATCC NSCLC -25.1% | 786-0 renal -82.7% | COLO 205 colon -77.6%
inactive: NCI-H23 lung 33.2% | NCI-H226 lung 32.2%

Fc1ccc(NCCS)cc1
inactive: NCI-H23 lung 97.4% | NCI-H226 lung 104% | NCI-H322M lung 103% | HOP-62 NSCLC 99.6% | NCI-H460 lung 102% | HOP-92 NSCLC 103% | NCI-H522 lung 90% | A549/ATCC NSCLC 92.7% | COLO 205 colon 108%

NC(=S)N/N=C\c1nccc2c(N)cccc12
inactive: NCI-H23 lung 15.6% | HOP-92 NSCLC 19.8% | A549/ATCC NSCLC 12.4% | 786-0 renal 14.2% | COLO 205 colon 16.2%
active: NCI-H226 lung -5.48% | NCI-H322M lung 4.54% | HOP-62 NSCLC -7.04% | NCI-H460 lung 3.27% | NCI-H522 lung 6.31%

CN1CSC(=S)N(Cc2ccccc2)C1
active: NCI-H522 lung -25.6%
inactive: NCI-H23 lung 83.9% | NCI-H226 lung 104% | NCI-H322M lung 102% | HOP-62 NSCLC 108% | NCI-H460 lung 108% | HOP-92 NSCLC 69.4% | A549/ATCC NSCLC 107% | 786-0 renal 100% | COLO 205 colon 113%

CC/C(=C(/CC)c1ccc(O)cc1)c1ccc(O)cc1
inactive: NCI-H23 lung 75.8% | NCI-H226 lung 82.7% | NCI-H322M lung 77.6% | HOP-62 NSCLC 70.8% | NCI-H460 lung 85.6% | HOP-92 NSCLC 58.1% | NCI-H522 lung 61% | 786-0 renal 80% | COLO 205 colon 97.6%

CCOc1cc(F)c([N+](=O)[O-])cc1[N+](=O)[O-]
active: NCI-H522 lung -55.7% | COLO 205 colon -48.4%
inactive: NCI-H23 lung 38.9% | NCI-H226 lung 95.3% | NCI-H322M lung 103% | HOP-62 NSCLC 93.8% | NCI-H460 lung 106% | HOP-92 NSCLC 72.1% | A549/ATCC NSCLC 90.9% | 786-0 renal 59.9%

Cc1cc(C(N)=O)cc(C)c1C(=O)OCCCl
inactive: NCI-H23 lung 104% | NCI-H226 lung 105% | NCI-H322M lung 97.2% | HOP-62 NSCLC 93.9% | NCI-H460 lung 101% | HOP-92 NSCLC 90.1% | NCI-H522 lung 101% | 786-0 renal 100% | COLO 205 colon 111%
